Molecules are shown by their SMILES. Hit rate of the full screen: of about 69,000 compounds, about 8,600 (12%) showed an effect of 50% or more. The list comes from a sample in which strong results are over-represented; it also holds similar structures and randomly drawn compounds.

We go through 56 compounds from ChEMBL document CHEMBL4513216, “Probing the Open Global Health Chemical Diversity Library for Multistage-Active Starting Points for Next-Generation Antimalarials” (ACS Infect Dis, 2020).

The subject of this test is Plasmodium berghei. Nature of the test: Screen against P. berghei liver stage (PbLuc), transformed with Luciferase, at 10uM. The test is classed as functional, HepG2. To be noted: tested at 10 uM.
For the compound `Cc1nn(C)c(N(C)C)c1CNCc1ccccc1Cn1cccn1`, the INHIBITION stood at 33.8%.

On to `NCc1cc(-c2ccccc2)n2nccc2n1`, for which the INHIBITION was determined as 41.2%. With `c1ccc(-n2ccc(CNCC3CCCN3c3cccnn3)n2)cc1` (stereo unspecified), the INHIBITION was 16.9%. As for `CCOC(=O)C1CCN(C(=O)CN2CCCC2c2cc(C)no2)CC1` (stereo unspecified), the figure is -15.1%; as for `O=C(Cc1noc(C(=O)NCCO)n1)Nc1cccc(C(F)(F)F)c1`, 25.2%; as for `Cc1nnc(NC(=O)CSCc2cc(=O)n3ccccc3n2)s1`, 27.5%. Turning to `Cc1ccc(C)c(C(=O)N2CCOC(CCN(C)C)C2)c1` (stereo unspecified), the INHIBITION is given as 37.6%.

In the case of `CNC(=O)[C@@H]1C[C@@H](NC(=O)CSc2ccccc2)CN1C1CCOCC1`, the INHIBITION is 54.6%. As for `CN(Cc1cccs1)C(=O)CN(C)C1CCc2ccccc21` (stereo unspecified), the INHIBITION is listed as 47.4%. As for `O=C(c1cscn1)N1C[C@H]2CN(Cc3nccs3)C[C@H]2C1`, the figure is 62.5%.

Consider `O=C(c1ccnnc1)N1C[C@H](OCC2CCOCC2)[C@H]2OCCC[C@H]21`, for which the INHIBITION was 4.68%. `COc1ccc(CN2C[C@@H]3OCCN(C)[C@@H]3C2)cc1`: the INHIBITION is listed as 22.9%. On to `O=C(NC1(c2nnn(CC3CC3)n2)CCCC1)c1ccccc1`, for which the INHIBITION came to 42%. In the case of `CCOC(=O)N1CCN(C(=O)c2cc(-c3ccc(Cl)cc3Cl)on2)CC1`, the INHIBITION was -6.91%. Take `O=C(CCCOc1ccccc1)N1CCCC(n2cncn2)C1` (stereo unspecified): the INHIBITION stood at 14.133%. With `CC(C(=O)Nc1ncccn1)N1CCc2[nH]nc(C(F)(F)F)c2C1` (stereo unspecified), the INHIBITION was -17.9%. As for `CCN1CCN(C(C)CNC(=O)Nc2nnc(C)s2)CC1` (stereo unspecified), the figure is 34.6%; as for `COc1cc(NC(=O)N(C)CCC2CC2)ncn1`, 4.82%. Take `COCC(=O)NCc1cc(=O)n2c(n1)CN(Cc1nccs1)CCC2`: the INHIBITION is 44.8%.

With `Cc1cccc(CC(=O)N2CCOCC2c2c(C)n[nH]c2C)c1` (stereo unspecified), the INHIBITION worked out at 53.8%. The same measure for `O=c1c(Cc2ccccc2)c(O)ccn1CCc1ccccc1`: 56.2%; for `CCN(C)c1ncnc2c1CCN(C(=O)c1ccsc1)CC2`: 14.9%; for `Cc1nc(O)c2nnn(C[C@H]3CCCN3C(=O)c3ccccc3F)c2n1`: 28%. In the case of `Cn1ncc2c(NCC3CCS(=O)(=O)C3)nc(-c3ccncc3)nc21` (stereo unspecified), the INHIBITION came to 15.1%. The same measure for `CN(C)C[C@H]1C[C@@H]2CN(C(=O)c3ccno3)C[C@@H]2O1`: 34.9%. As for `COC(=O)CC1C(=O)NCCN1c1nc2c(s1)c(C)nn2C` (stereo unspecified), the figure is 51.1%; as for `Cc1cc(C)n(CC2CN(CC(=O)NC3CCOCC3)CCO2)n1` (stereo unspecified), 36.1%; as for `CC(C)Nc1ncnc2c1CCN(C(=O)Cc1cccs1)CC2`, 21.8%.

For `COc1cc(C(=O)NS(=O)(=O)c2cccc(C#N)c2)ccc1C`, the INHIBITION worked out at 14.4%.

Regarding `CC(C)n1nc2c(cc1=O)CN(CCOc1cccc(C#N)c1)CC2`, the INHIBITION is given as 23.1%. Turning to `COCCNC(=O)N1CCOCC1c1c(C)nn(C)c1C` (stereo unspecified), the INHIBITION was 51%. Consider `CCOCCN(CCOCC)c1nc(C)nc2sccc12`, for which the INHIBITION is on record as 69.7%. With `Cc1cc(C(=O)N2CC[C@H](N3CCN(C)CC3)[C@H](CCCO)C2)n(C)n1`, the INHIBITION is listed as -27.5%. For `Cc1nc(-c2ccco2)ccc1C(=O)N1CCn2c(C)nnc2C1`, the INHIBITION was found to be -17.6%. On to `O=C(O)c1ccccc1-c1ccc(CN2CC(c3ccncn3)C2)o1`, for which the INHIBITION was 6.1%. As for `CCC(C)NC(=O)Nc1cccc(OCC#N)c1` (stereo unspecified), the figure is 5.29%; as for `CC(=O)N1CCN(C(=O)c2cccc(OCc3cscn3)c2)CC1`, 1.82%. Turning to `C=C(C)COc1ccccc1CNCCc1cc(O)nc(C)n1`, the INHIBITION is on record as 7.65%.

For `Cc1cc(C)n(C2CCCN(C(=O)CCCc3ccccn3)C2)n1` (stereo unspecified), the INHIBITION stood at 16.9%. For the compound `N#CC1COCCN1C(=O)c1ccc2[nH]ccc2c1` (stereo unspecified), the INHIBITION is recorded as 19.7%. As to `Cn1nc(C(=O)NCc2ccccn2)c2c1CCS(=O)(=O)C2`, the INHIBITION was -45%. With `O=C(Nc1ccc(CC(=O)N2CCSCC2)cc1)NC1CC1`, the INHIBITION worked out at 53.8%. For `CN(Cc1nnc(C2CC2)n1C)C1CCN(Cc2nccn2C)C1` (stereo unspecified), the INHIBITION is recorded as 21.6%. As for `Cn1c(=O)n(C)c2nc(Br)c(CC(=O)c3ccccc3)n2c1=O`, the INHIBITION was 37.3%. For the compound `CCCN1CCC2(C1)c1ccccc1S(=O)(=O)N2Cc1ccc(F)cc1` (stereo unspecified), the INHIBITION is 23.3%. The same measure for `Cc1noc(C)c1C1CCCN1C(=O)c1cn2ccsc2n1` (stereo unspecified): 12.9%; for `COCc1ncc(CN(Cc2ccco2)C(C)C(C)C)cn1` (stereo unspecified): 20.9%. `Cc1cc(NC(=O)NCCc2ccc(S(N)(=O)=O)cc2)n(C)n1`: the INHIBITION is -193%. For `CCC(NCCn1cc(C)cn1)C(=O)Nc1cc(C)on1` (stereo unspecified), the INHIBITION was determined as 35.4%. As for `CS(=O)(=O)CCN1CCSCC1c1ccc(Cl)cc1` (stereo unspecified), the INHIBITION amounted to 59.7%. In the case of `O=C(c1ccc(Cl)cc1)N1CC2(CCNC2)OCc2ccccc21` (stereo unspecified), the INHIBITION came to 39.1%.

In the case of `COc1cccc(CNCc2ccnc(N3CCOCC3)c2)c1OC`, the INHIBITION was found to be 50.5%. The same measure for `O=C(CC1CC1)NC[C@]12COC[C@H]1CN(c1ncccn1)C2`: 88%; for `Cc1n[nH]c(=O)c(C(=O)N2CCN(CCc3cccs3)CC2)c1C`: -36.1%. On to `CN1C(=N)NC(=O)/C1=C/c1ccc(-c2ccc(Br)cc2)o1`, for which the INHIBITION is 10.1%. Take `Cc1ccccc1C(Nc1ncnc2c1CCNC2)c1ccccc1` (stereo unspecified): the INHIBITION came to 36.8%.
